Compound activity: PubChem, several laboratories
Platelet DG rel – inhibitors of platelet dense granule secretion, primary screen, cell-based, MLPCN, human platelets | 0.22% of 300,000 active | human platelet-rich plasma, SFLLRN dense granule ATP release, luminescence | inhibition, %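 (compounds screened at 7.5 µM in platelet-rich plasma)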 | AID 1663, 2009;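 active = mean replicate score, as percent of positive control, at or above 50; inconclusive = mean below 50 but at least one replicate at or above 50; inactive = mean and every replicate below 50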
PolyA inhibitor – polyadenylation inhibitors in yeast reporter cells, primary screen, luminescence, S. cerevisiae; S. cerevisiae SKY197-pL101 polyadenylation reporter, beta-gal luminescence; efflux-impaired pdr1/pdr3 knockout yeast; score 100 = 6 SD above DMSO; activity score, % at 12 µM; 0.02% of 300,000 active; AID 1875, 2009;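 active = lowest replicate activity score at least 50, where 100 means six control SD above control mean; inconclusive = lowest score under 50 but half or more replicates reach 50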;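 note: yeast exposed to compound for 9 h at 30 °C; higher score means more reporter readthrough which indicates perturbed polyadenylation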
HIF act – HIF pathway transcriptional activators, primary screen, cell-based, U2OS HRE-luciferase, luminescence. U2OS HRE-luciferase reporter; normalized: DMSO 0%, desferrioxamine 100%. AID 1910, 2009. activation, % at 7.5 µM (by protocol). 0.32% of 300,000 active;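 active = mean activation of at least 10% of the iron chelator positive control signal, with at least half of replicates also reaching 10%; inconclusive = mean and replicate majority disagree about reaching 10%; inactive = mean and most replicates under 10%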
p-CIP stab down – p/CIP-EGFP fusion destabilizers, primary screen, fluorescence, F442A cells | 16 h | Q05BA5 | 0.01% of 290,000 active | AID 1984, 2009 | decrease of EGFP signal, % at 10 µM;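 active = EGFP signal decrease of at least 30% at 10 µM or well 3 SD below plate mean, unless failing retest; inactive = the rest, including hits failing retest or dose response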
Target sequence (Q05BA5 1-1403): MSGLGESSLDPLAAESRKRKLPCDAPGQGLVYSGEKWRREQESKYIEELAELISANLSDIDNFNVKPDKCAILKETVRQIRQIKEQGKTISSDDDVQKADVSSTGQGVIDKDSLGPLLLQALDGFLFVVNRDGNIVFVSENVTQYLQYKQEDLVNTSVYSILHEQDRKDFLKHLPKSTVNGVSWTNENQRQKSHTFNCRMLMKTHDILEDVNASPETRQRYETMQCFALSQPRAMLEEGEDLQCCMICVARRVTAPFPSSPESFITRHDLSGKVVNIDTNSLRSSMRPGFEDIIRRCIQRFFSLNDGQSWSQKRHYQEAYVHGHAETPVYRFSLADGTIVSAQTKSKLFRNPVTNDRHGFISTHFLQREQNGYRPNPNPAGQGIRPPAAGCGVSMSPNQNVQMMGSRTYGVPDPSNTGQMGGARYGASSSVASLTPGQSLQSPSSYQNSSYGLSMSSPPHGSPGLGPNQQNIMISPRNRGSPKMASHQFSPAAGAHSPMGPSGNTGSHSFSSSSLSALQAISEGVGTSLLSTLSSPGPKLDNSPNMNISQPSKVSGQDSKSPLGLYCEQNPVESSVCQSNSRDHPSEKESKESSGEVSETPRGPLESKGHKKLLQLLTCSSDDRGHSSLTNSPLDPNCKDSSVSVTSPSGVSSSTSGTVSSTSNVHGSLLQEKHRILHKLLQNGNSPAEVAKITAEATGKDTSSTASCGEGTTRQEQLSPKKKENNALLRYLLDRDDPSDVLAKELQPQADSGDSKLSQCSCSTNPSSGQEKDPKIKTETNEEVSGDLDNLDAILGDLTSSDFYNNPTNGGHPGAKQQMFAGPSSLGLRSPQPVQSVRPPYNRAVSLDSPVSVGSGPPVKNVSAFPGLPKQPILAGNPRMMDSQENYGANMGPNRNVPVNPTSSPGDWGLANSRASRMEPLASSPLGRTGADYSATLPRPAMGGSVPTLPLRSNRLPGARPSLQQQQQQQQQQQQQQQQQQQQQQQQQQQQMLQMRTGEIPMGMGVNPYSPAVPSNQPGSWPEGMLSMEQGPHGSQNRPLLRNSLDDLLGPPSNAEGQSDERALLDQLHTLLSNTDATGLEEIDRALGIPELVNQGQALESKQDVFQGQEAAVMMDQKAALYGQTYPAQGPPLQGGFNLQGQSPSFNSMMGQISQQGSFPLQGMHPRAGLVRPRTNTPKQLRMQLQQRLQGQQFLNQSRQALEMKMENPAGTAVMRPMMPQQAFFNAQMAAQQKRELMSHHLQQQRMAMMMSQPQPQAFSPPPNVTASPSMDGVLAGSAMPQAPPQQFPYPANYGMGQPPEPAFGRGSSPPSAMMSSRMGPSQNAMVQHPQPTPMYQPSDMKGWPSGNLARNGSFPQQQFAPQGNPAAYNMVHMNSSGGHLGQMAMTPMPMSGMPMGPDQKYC
AHR act – AHR activators, primary screen, cell-based, luminescence, luciferase reporter, human. activation, % at 5 µM. Aryl hydrocarbon receptor (Homo sapiens), P35869. AHR-responsive luciferase reporter cells. 2.5% of 320,000 active; in the data active = activation above about 47%
Large screens that a line does not name were inactive. An excerpt weighted towards active compounds, which were near 2.8% of everything screened.

OCCSc1ncnc2c1oc1ccccc12	none
O=[N+]([O-])c1ccc(OCCCCN2CCCCC2)cc1	HIF act 189
Cc1[nH]c2ccccc2c1/C=C/c1nc2ccccc2c(=O)n1CCO	AHR act 52
COCCn1c(-c2ccc(Br)cc2)csc1=Nc1cccnc1	none (no result: Platelet DG rel, PolyA inhibitor, HIF act)
COc1ccccc1C(=O)NCCC(=O)Nc1nc2ccccc2[nH]1	none (no result: p-CIP stab down)
Oc1ccc(-c2csc(Nc3ccccn3)n2)cc1	none
OC(COC1CCCCC1)CN1CCCCC1 (stereo unspecified)	none
Fc1ccc(NC(=S)NC23CN4CN(CN(C4)C2)C3)cc1	none
COc1cc(/C=C(\C#N)c2nc3ccc(C)cc3[nH]2)cc([N+](=O)[O-])c1O	none (no result: Platelet DG rel, PolyA inhibitor, HIF act, AHR act)
COCCCNC(=O)CCc1c(C)c2cc3c(C)coc3cc2oc1=O	none
COc1cc(OC)c(NC(=O)c2cncn2-c2ccc(F)cc2)cc1Cl	AHR act 65
O=C(/C=C/c1cccc([N+](=O)[O-])c1)N1CCN(S(=O)(=O)c2cccs2)CC1	none
Cc1cccc2sc(NNC(=O)c3cc(=O)c4ccccc4o3)nc12	AHR act 67.0
CC(=O)Nc1ccc(NC(=O)/C=C/c2ccc3c(c2)OCO3)cc1	none
Cn1c(SCC(=O)Nc2cccc(S(=O)(=O)NC3=NCCCCC3)c2)nnc1-c1ccccc1	none
Cc1ccsc1/C=N/NC(=O)c1sccc1C	AHR act 48
N/C(=N\OC(=O)Cc1cccs1)c1ccccc1	HIF act active
O=C(CCS(=O)(=O)Cc1ccccc1)Nc1ncc([N+](=O)[O-])s1	none
O=S(=O)(Nc1ccc(-c2ccc(N3CCOCC3)nn2)cc1)c1ccc(Cl)c(Cl)c1	Platelet DG rel 50 (no result: p-CIP stab down)
CCCC(C(=O)Nc1nccs1)c1ccccc1 (stereo unspecified)	none
COc1ccccc1/C=C/C(=O)c1ccccc1	HIF act inconclusive (no result: AHR act)
FC(F)(F)c1nc(N2CCN(c3ccccc3)CC2)nc2c1CCCCC2	AHR act 65
Cc1cc(C)nc(SCCn2c(N3CCOCC3)nc3c2c(=O)[nH]c(=O)n3C)n1	none
Oc1ccccc1-c1nc(NCc2cccnc2)c2ccccc2n1	none
Cc1nc(C)c2c(=O)cc(-c3ccccc3)[nH]c2n1	none
O=C(/C=C/c1ccco1)Nc1ccc2c(c1)OCO2	AHR act 72
CC(C)CC(=O)Nc1nnc(SCC(=O)NCc2ccc3c(c2)OCO3)s1	none
CC(=O)NN1CCc2cc3ccc(C)cc3nc21	none
Cc1cc(OC(C)C(=O)NCc2ccncc2)c2c(C)cc(=O)oc2c1 (stereo unspecified)	none
Clc1ccc(C2=NCCn3nc4ccccc4c32)cc1	AHR act 79.2 (no result: p-CIP stab down)
Cn1c2ccccc2c(=O)c2c(=O)n(Cc3ccco3)c(-c3ccc(C(C)(C)C)cc3)nc21	none
CS(=O)(=O)N(CC(=O)Nc1cccc(Br)c1)Cc1ccccc1	none (no result: AHR act)
COc1ccc([C@@]2(O)c3c(ccc(CC=C(C)C)c3O)NC(=O)[C@@H]2OC)cc1	none
CCCn1cc(CN2CCC(n3nccc3NC(=O)c3ccccc3)CC2)c(C)n1	none
Cn1ccsc1=NC(=O)c1ccccc1OC(F)F	AHR act 71
O=C(/C=C/c1ccc2c(c1)OCO2)Nc1cccnc1	HIF act 11, AHR act 56
CC(=O)N1N=C2c3ccccc3CCC2C1c1cccs1 (stereo unspecified)	AHR act 59.9
CC(=O)Nc1ccc(C2=NN(Cc3nnc(-c4ccccc4)o3)C(=O)SC2)cc1	AHR act 76
O=C(/C=C/c1ccco1)NCC1COc2ccccc2O1 (stereo unspecified)	none
Cc1ccc(NC(=O)CCn2c(=S)oc3ccccc32)cc1	none
COc1ccc2c3n([n+]([O-])c2c1)CCN=C3c1ccc(Cl)cc1	none (no result: Platelet DG rel, PolyA inhibitor, HIF act, p-CIP stab down)
Nn1c(SCC(=O)Nc2ccc(F)cc2)nnc1-c1cccnc1	none
CC(=NNC(=O)c1cccc(S(=O)(=O)N2CCOCC2)c1)c1ccc(Cl)cc1	none (no result: Platelet DG rel, PolyA inhibitor, HIF act, p-CIP stab down)
CCNc1nc(Cl)nc(NNC(=O)C(C)Oc2ccccc2)n1 (stereo unspecified)	HIF act 236
CCCC(NS(=O)(=O)c1ccc(-c2ccc(=O)[nH]n2)s1)c1cccs1 (stereo unspecified)	none
CNC(=O)c1sccc1-n1cccc1	none
COCCOc1ccc(C(F)(F)F)cc1NC(=O)c1ccc(F)cc1	AHR act 54.5
O=C(NCCc1ccccc1)c1cc(-c2ccco2)on1	HIF act 23
COc1cc(C(=O)NC(C)Cc2ccccn2)ccc1OC1CCN(C(C)=O)CC1 (stereo unspecified)	none (no result: AHR act)
c1ccc2c(-c3csc(-c4ccncc4)n3)c[nH]c2c1	AHR act 58
Cn1c(SCC(=O)c2ccccc2)nnc1-c1ccco1	HIF act 13
Cc1cc2c(C)ccc(C)c2nc1SCC(=O)c1cccs1	AHR act 58.4
CCc1ccc(OCC(=O)Nc2ccncc2)c(Br)c1	HIF act 13.5
O=C(CSC1=NNC(c2ccccn2)S1)Nc1ccc(C(F)(F)F)cc1 (stereo unspecified)	HIF act 25, AHR act 53
O=C(CCN1CCc2ccccc2C1)Nc1ccc(F)c(F)c1	none
O=c1c2[nH]c3ccc(F)cc3c2nc2n1CCS2	none
C=CCNC(=S)Nc1sc2c(c1C(N)=O)CCCC2	AHR act 58
O=C(CCNS(=O)(=O)c1ccccc1)OCC(=O)c1ccc[nH]1	PolyA inhibitor inconclusive (no result: p-CIP stab down)
Cc1ccc2c(c1)C1CC(C)(O2)N(c2cccc(C(=O)N3CCN(c4ccccn4)CC3)c2)C(=O)N1 (stereo unspecified)	none
CCCCOc1ccc(NC(=O)Nc2nnc(C)s2)cc1	none
COc1ccc(Nc2cc(C(=O)N3CCc4ccccc4C3)c3ccccc3n2)c(OC)c1	AHR act 55
O=C(N/N=C\c1ccc([N+](=O)[O-])o1)c1cncc(Br)c1	none
N#C/C(=N\Nc1cccc2ccccc12)c1nnc2n1CCCCC2	AHR act 54
Cc1ccc(C(=O)Nc2cc(Cl)ccc2Oc2ccccc2)cc1[N+](=O)[O-]	AHR act 67
COC(=O)c1ccc(OCC(=O)NC2CCCCCC2)cc1	none
CC(=O)Cc1cc(O)c2ccccc2c1OC(=O)c1ccc(Br)cc1	AHR act 69
O=C(CNC(=O)c1ccccc1F)Nc1ccc2c(c1)OCO2	none (no result: Platelet DG rel, PolyA inhibitor, HIF act, p-CIP stab down)
COc1cc(SC)ccc1C(=O)Nc1nccs1	AHR act 52
COc1cc(NC(=O)c2cccc(Cl)c2)c(OC)cc1NC(=O)CN1CCCCC1	AHR act 70.6
FC(F)(F)c1ccc(C2NCCc3sccc32)cc1 (stereo unspecified)	AHR act 65
COc1ccc(C(=O)Nc2nc3ccccc3[nH]2)cc1	AHR act 50
